In PubChem BioAssay AID1159580 (chemical genetic matrix, 2015):
In all, about 5,500 compounds went through this assay and about 2,000 (36%) were called active. About 18% were inconclusive and are not listed. Cut-off read from the data, not from the text of the source: active = normalized growth mostly below about 0.91 (no sharp cut-off); inconclusive = no clear call, values can overlap the other calls; inactive = mostly above about 0.92. The list shows a part of the results.

Assay: chemical genetic growth profiling, strain panel (AID 1159580);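 note: tested at 20 µM; growth read once vehicle control cultures reached saturation at 30 °C; 1 = growth at the plate median or of vehicle wells; lower values mean less growth of the strain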
Conditions: S. cerevisiae deletion strains, growth OD

Measured: normalized growth

COc1cc2c(cc1-c1coc3c4c(c(OC)cc3c1=O)OC(C)(C)C=C4)OCO2
active: locus YDR137W, strain rgp1, stronger effect = lower value 0.654 | locus YDR195W, strain ref2 1.18 [resistant] | locus YDR392W, strain spt3, stronger effect = lower value 0.295 | locus YLR262C, strain YPT6 (second series), stronger effect = lower value 0.681 | locus YLR418C, strain cdc73, stronger effect = lower value 0.798 | locus YNL071W, strain lat1, stronger effect = lower value 0.799 | locus YNL233W, strain BNI4, stronger effect = lower value 0.868 | locus YPL051W, strain arl3, stronger effect = lower value 0.895
inactive: locus YAL013W, strain DEP1, stronger effect = lower value 0.934 | locus YAL021C, strain ccr4, stronger effect = lower value 0.993 | locus YAL026C, strain drs2, stronger effect = lower value 1.03 | locus YAL030W, strain snc1, stronger effect = lower value 1.03 | locus YBL061C, strain skt5, stronger effect = lower value 1.02 | locus YBR009C, strain hhf1, stronger effect = lower value 0.95 | locus YBR021W, strain FUR4, stronger effect = lower value 1.05 | locus YBR023C, strain chs3, stronger effect = lower value 0.971 | locus YBR171W, strain sec66, stronger effect = lower value 1.03 | locus YBR229C, strain ROT2, stronger effect = lower value 0.994 | locus YBR231C, strain swc5, stronger effect = lower value 1.04 | locus YBR279W, strain paf1, stronger effect = lower value 0.985 | locus YCL011C, strain gbp2, stronger effect = lower value 1 | locus YCL016C, strain dcc1, stronger effect = lower value 0.982 | locus YCL029C, strain bik1, stronger effect = lower value 0.985 | locus YCL061C, strain MRC1, stronger effect = lower value 1.01 | locus YCL069W, strain vba3, stronger effect = lower value 1.05 | locus YCR088W, strain abp1, stronger effect = lower value 1.05 | locus YDL005C, strain med2, stronger effect = lower value 1.04 | locus YDL035C, strain GPR1, stronger effect = lower value 0.998 | locus YDL040C, strain nat1, stronger effect = lower value 1.02 | locus YDL074C, strain BRE1, stronger effect = lower value 0.902 | locus YDL101C, strain DUN1, stronger effect = lower value 0.95 | locus YDL134C, strain PPH21, stronger effect = lower value 0.907 | locus YDL185W, strain tfp1, stronger effect = lower value 1.01 | locus YDL192W, strain arf1, stronger effect = lower value 0.966 | locus YDR001C, strain nth1, stronger effect = lower value 1.04 | locus YDR069C, strain doa4, stronger effect = lower value 1.04 | locus YDR101C, strain arx1, stronger effect = lower value 1 | locus YDR159W, strain sac3, stronger effect = lower value 0.981 | locus YDR162C, strain NBP2, stronger effect = lower value 0.884 | locus YDR297W, strain sur2, stronger effect = lower value 1.02 | locus YDR318W, strain mcm21, stronger effect = lower value 0.964 | locus YDR334W, strain swr1, stronger effect = lower value 1.04 | locus YDR335W, strain msn5, stronger effect = lower value 1.03 | locus YDR388W, stronger effect = lower value 0.986 | locus YDR502C, strain sam2, stronger effect = lower value 0.97 | locus YEL003W, strain gim4, stronger effect = lower value 1.02 | locus YEL037C, strain rad23, stronger effect = lower value 1.04 | locus YEL061C, strain CIN8 (second series), stronger effect = lower value 1.04 | locus YER015W, strain faa2, stronger effect = lower value 0.991 | locus YER016W, strain bim1, stronger effect = lower value 1.03 | locus YER110C, stronger effect = lower value 0.994 | locus YER111C, strain swi4, stronger effect = lower value 0.994 | locus YER155C, strain BEM2 (second series), stronger effect = lower value 0.926 | locus YER155C, strain BEM2, stronger effect = lower value 0.988 | locus YER167W, strain BCK2, stronger effect = lower value 1.01 | locus YFR010W, strain ubp6, stronger effect = lower value 1.07 | locus YGL078C, strain dbp3, stronger effect = lower value 0.983 | locus YGL086W, strain mad1, stronger effect = lower value 0.959 | locus YGL167C, strain pmr1, stronger effect = lower value 1.02 | locus YGL173C, strain kem1, stronger effect = lower value 1 | locus YGL227W, strain vid30, stronger effect = lower value 1.08 | locus YGL240W, strain doc1, stronger effect = lower value 0.984 | locus YGL248W, strain PDE1, stronger effect = lower value 0.929 | locus YGL253W, strain hxk2, stronger effect = lower value 1.01 | locus YGR135W, strain pre9, stronger effect = lower value 0.916 | locus YGR252W, strain gcn5, stronger effect = lower value 0.863 | locus YHR013C, strain ard1, stronger effect = lower value 0.991 | locus YHR027C, strain rpn1, stronger effect = lower value 1.03 | locus YHR030C, strain SLT2, stronger effect = lower value 0.968 | locus YHR079C, strain IRE1 (second series), stronger effect = lower value 0.995 | locus YHR094C, strain hxt1, stronger effect = lower value 1 | locus YHR129C, strain ARP1, stronger effect = lower value 0.959 | locus YHR142W, strain chs7, stronger effect = lower value 0.976 | locus YHR200W, strain rpn10, stronger effect = lower value 0.957 | locus YIL066C, strain RNR3, stronger effect = lower value 0.991 | locus YIL073C, strain SPO22, stronger effect = lower value 0.919 | locus YIL125W, strain kgd1, stronger effect = lower value 0.982 | locus YIR030C, strain dcg1, stronger effect = lower value 1 | locus YJL092W, strain hpr5, stronger effect = lower value 1.04 | locus YJL095W, strain BCK1 (second series), stronger effect = lower value 0.974 | locus YJL095W, strain BCK1, stronger effect = lower value 0.809 | locus YJL115W, strain asf1, stronger effect = lower value 1.04 | locus YJL129C, strain trk1, stronger effect = lower value 1.03 | locus YJL134W, strain LCB3, stronger effect = lower value 1 | locus YJL154C, strain vps35, stronger effect = lower value 1.04 | locus YJL164C, strain tpk1, stronger effect = lower value 0.968 | locus YJL166W, strain qcr8, stronger effect = lower value 0.933 | locus YJL168C, strain set2, stronger effect = lower value 0.985 | locus YJL187C, strain SWE1 (second series), stronger effect = lower value 0.938 | locus YKL009W, strain mrt4, stronger effect = lower value 1.01 | locus YKL068W, stronger effect = lower value 1 | locus YKL085W, strain MDH1 (second series), stronger effect = lower value 1 | locus YKL085W, strain MDH1, stronger effect = lower value 1 | locus YKL160W, strain elf1, stronger effect = lower value 0.927 | locus YKR001C, strain vps1, stronger effect = lower value 0.937 | locus YKR026C, strain gcn3, stronger effect = lower value 1.06 | locus YKR091W, strain srl3, stronger effect = lower value 1.02 | locus YLL001W, strain dnm1, stronger effect = lower value 1.01 | locus YLL026W, stronger effect = lower value 1.04 | locus YLL041C, strain sdh2, stronger effect = lower value 1.03 | locus YLR027C, strain aat2, stronger effect = lower value 0.992 | locus YLR039C, strain RIC1, stronger effect = lower value 0.788 | locus YLR058C, strain SHM2, stronger effect = lower value 0.984 | locus YLR102C, strain apc9, stronger effect = lower value 0.997 | locus YLR221C, strain rsa3, stronger effect = lower value 1.01 | locus YLR258W, strain gsy2, stronger effect = lower value 0.978 | locus YLR268W, strain sec22, stronger effect = lower value 0.998 | locus YLR320W, strain mms22, stronger effect = lower value 0.912 | locus YLR342W, strain FKS1 (second series), stronger effect = lower value 0.936 | locus YLR342W, strain FKS1, stronger effect = lower value 0.968 | locus YLR357W, strain rsc2, stronger effect = lower value 1.12 | locus YLR370C, strain arc18, stronger effect = lower value 0.973 | locus YLR371W, strain rom2, stronger effect = lower value 1.02 | locus YLR384C, strain iki3, stronger effect = lower value 1.03 | locus YML016C, strain PPZ1, stronger effect = lower value 0.987 | locus YML032C, strain rad52, stronger effect = lower value 0.963 | locus YML120C, strain ndi1, stronger effect = lower value 0.971 | locus YML124C, strain tub3, stronger effect = lower value 1 | locus YMR058W, strain fet3, stronger effect = lower value 1 | locus YMR078C, strain ctf18, stronger effect = lower value 0.986 | locus YMR125W, strain sto1, stronger effect = lower value 1.01 | locus YMR129W, stronger effect = lower value 1.03 | locus YMR205C, strain PFK2, stronger effect = lower value 0.919 | locus YMR223W, strain ubp8, stronger effect = lower value 0.928 | locus YMR231W, strain pep5, stronger effect = lower value 1.01 | locus YMR307W, strain GAS1, stronger effect = lower value 0.685 | locus YNL067W, strain RPL9B, stronger effect = lower value 0.956 | locus YNL209W, strain ssb2, stronger effect = lower value 1 | locus YNL248C, strain rpa49, stronger effect = lower value 1.1 | locus YNL250W, strain rad50, stronger effect = lower value 0.972 | locus YNL271C, strain bni1, stronger effect = lower value 0.991 | locus YNL298W, strain CLA4, stronger effect = lower value 0.953 | locus YNL307C, strain MCK1, stronger effect = lower value 0.907 | locus YNL322C, strain KRE1 (second series), stronger effect = lower value 1.04 | locus YNR049C, strain mso1, stronger effect = lower value 1.03 | locus YNR052C, strain pop2, stronger effect = lower value 0.944 | locus YOL006C, strain TOP1, stronger effect = lower value 0.842 | locus YOL012C, strain htz1 0.696 | locus YOL147C, strain pex11, stronger effect = lower value 0.996 | locus YOR001W, strain rrp6, stronger effect = lower value 1.02 | locus YOR061W, strain CKA2, stronger effect = lower value 1.02 | locus YOR069W, strain VPS5, stronger effect = lower value 0.973 | locus YOR070C, strain gyp1, stronger effect = lower value 0.992 | locus YOR080W, strain dia2, stronger effect = lower value 1.04 | locus YOR083W, strain WHI5, stronger effect = lower value 0.959 | locus YOR106W, strain vam3, stronger effect = lower value 0.996 | locus YOR136W, strain idh2, stronger effect = lower value 0.98 | locus YOR144C, strain elg1, stronger effect = lower value 0.993 | locus YOR184W, strain ser1, stronger effect = lower value 0.904 | locus YOR265W, strain rbl2, stronger effect = lower value 1.01 | locus YOR270C, strain vph1, stronger effect = lower value 0.871 | locus YOR290C, strain snf2, stronger effect = lower value 0.948 | locus YOR316C, strain cot1, stronger effect = lower value 0.985 | locus YPL078C, strain atp4, stronger effect = lower value 0.95 | locus YPL106C, strain sse1, stronger effect = lower value 1.05 | locus YPL240C, strain hsp82, stronger effect = lower value 1.04 | locus YPR119W, strain clb2, stronger effect = lower value 0.995 | locus YPR141C, strain kar3, stronger effect = lower value 0.999 | locus YPR163C, strain tif3, stronger effect = lower value 0.986 | locus YPR167C, strain met16, stronger effect = lower value 0.972 | strain wtn01, stronger effect = lower value 0.989
